Most compounds without a hit are left out; they make up all but 6.7% or so of the library.
T cruzi growth = T. cruzi intracellular proliferation inhibitors, primary screen, cell-based, beta-gal Tulahuen parasites, NIH3T3 host, luminescence; T. cruzi beta-gal in NIH3T3, GalScreen luminescence, 90 h; AID 624255, 2012; inhibition, % at 8.34 µM; 77,000 tested, 5.9% active;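 active = mean inhibition above about 93%, with at least 55% of replicates each passing it, limit read from the data, passing the limit was not always enough; inconclusive = only one of those two conditions holds; inactive = neither condition holds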
Pf Dd2 growth = P. falciparum Dd2 growth inhibitors, primary screen, SYBR Green fluorescence, single dose replicates; activity change, % at 10 µM; AID 1159554, 2015; 72 h; active compounds read low; 94,000 tested, 2.3% active; in the data active = activity change below about -80%; inconclusive = no clear call, values can overlap the other calls
C diff HTS = C. difficile growth inhibitors, primary screen, HTS | Clostridium difficile clinical isolate growth, OD600, 24 h; active compounds read low | growth activity, negative = inhibition, % at 16 µg/mL (by protocol) | 86,000 tested, 0.25% active;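 active = mean growth activity at or below -80% and every replicate also at or below -80%; inconclusive = mean at or below -80% but some replicate above -80%; inactive = mean growth activity above -80%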;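 also: 0% = DMSO wells and -100% = levofloxacin 16 µg/mL wells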
Numbers without * were called inactive; ? = inconclusive; nt = no result given; ! = not active in a repeat.

SMILES	T cruzi growth	Pf Dd2 growth	C diff HTS
Cc1cccc(S(=O)(=O)N2C[C@H]3[C@@H](c4ccccc42)[C@H](CO)N3Cc2cccnc2)c1	85.2	-25.7	-17.8
CCCN1C[C@H](C)[C@H](OC)CN(C)C(=O)c2ccc(NC(=O)c3cccc(F)c3)cc2OC[C@H]1C	51.1	-34.9	nt
Cc1noc(C)c1S(=O)(=O)N(C)C[C@@H]1OCCCC[C@@H](C)Oc2ccc(NC(=O)Nc3ccccc3)cc2C(=O)N([C@H](C)CO)C[C@H]1C	nt	-82.8*	14.2
CO[C@H](CN(C)Cc1nccs1)[C@H](C)CN([C@@H](C)CO)S(=O)(=O)c1ccc(C)cc1	40.4	-12.5	nt
C[C@H](CO)N1C[C@H](C)[C@H](CN(C)Cc2ccc(Cl)c(Cl)c2)OCCCC[C@H](C)Oc2ccc(NC(=O)c3ccccc3)cc2C1=O	nt	9.1	25.7
CC(C)NC(=O)N(C)C[C@H]1Oc2ccc(NC(=O)Nc3ccccc3)cc2C(=O)N([C@@H](C)CO)C[C@H]1C	-24.7	52.2	-5.8
C[C@@H]1CCCCO[C@@H](CN(C)S(=O)(=O)c2ccccc2)[C@@H](C)CN([C@@H](C)CO)C(=O)c2cc(NS(=O)(=O)c3ccccc3)ccc2O1	-16.2	-30.0	nt
C[C@H](CO)N1C[C@H](C)[C@H](CN(C)Cc2ccc3c(c2)OCO3)OCCCC[C@H](C)Oc2ccc(NS(C)(=O)=O)cc2C1=O	22.2	nt	2.0
CC(C)NC(=O)Nc1ccc2c(c1)CC(=O)N([C@@H](C)CO)C[C@@H](C)[C@H](CN(C)Cc1ccc(C(=O)Nc3ccccc3N)cc1)O2	23.8	-16.5	3.7
C[C@H](CO)N1C[C@H](C)[C@@H](CN(C)C(=O)N[C@H](C)c2ccccc2)OCc2ccccc2-c2c(n(C)c3ccccc23)C1=O	71.4	-81.6*	11.9
COc1ccc(NC(=O)Nc2ccc3c(c2)C(=O)N([C@@H](C)CO)C[C@H](C)[C@@H](CN(C)CC2CC2)OCCCC[C@H](C)O3)cc1	59.3	-89.8*	nt
C[C@H](CO)N1C[C@H](C)[C@H](CN(C)C(=O)Nc2ccccc2F)Oc2cc(-c3ccc(F)cc3)ccc2S1(=O)=O	100.6	-53.6	1.2
C[C@@H]1CN([C@H](C)CO)C(=O)c2cccc(NC(=O)c3ccc(-c4nccs4)cc3)c2O[C@H]1CN(C)Cc1ccc2c(c1)OCO2	21.3	-91.8*	-2.1
C[C@H](O)C#Cc1ccc2c(c1)O[C@@H](CN(C)Cc1cccnc1)[C@H](C)CN([C@@H](C)CO)S2(=O)=O	28.3	9.3	0.0
CS(=O)(=O)N1[C@H](CO)[C@@H](c2ccc(C#CC3CCCCC3)cc2)[C@@H]1C#N	93.0	-44.5	-2.9
C[C@@H]1CN([C@@H](C)CO)C(=O)CCCn2cc(nn2)CO[C@@H]1CN(C)C(=O)Nc1ccccc1F	73.8	1.8	-3.2
CCc1csc(N2[C@@H](C#N)[C@@H](c3ccc(C#Cc4ccc(F)cc4)cc3)[C@@H]2CO)n1	94.0	-47.0	8.4
CNC[C@@H]1Oc2ccc(NS(=O)(=O)c3ccc(Cl)cc3)cc2CC(=O)N([C@@H](C)CO)C[C@H]1C	nt	3.2	-0.8
CCCN(C)C[C@@H]1Oc2ncc(C#Cc3ccc(OC)cc3)cc2C(=O)N([C@H](C)CO)C[C@@H]1C	nt	-80.9*	15.3
CCC(=O)N(C)C[C@H]1Oc2cc(C#Cc3ccccc3)ccc2S(=O)(=O)N([C@@H](C)CO)C[C@@H]1C	nt	-82.9*	1.2
Cc1cccc(S(=O)(=O)N2CC[C@@H]3[C@H](CO)N(C)c4ccc(C#Cc5ccc(F)cc5)cc4[C@@H]32)c1	-0.1	-72.5	-98.3*
C[C@@H]1CN([C@H](C)CO)C(=O)c2cccc(NC(=O)Nc3ccc(F)cc3)c2O[C@H]1CN(C)Cc1ccc(C(=O)O)cc1	11.5	-6.0	-2.0
C[C@H]1CN([C@@H](C)CO)S(=O)(=O)c2ccc(-c3ccc(C#N)cc3)cc2O[C@H]1CN(C)CC1CC1	-47.6	-91.2*	4.9
CO[C@H]1CN(C)C(=O)c2cc(NC(C)=O)ccc2OC[C@@H](C)N(C(=O)CN2CCOCC2)C[C@@H]1C	80.4	15.1	nt
C[C@H](CO)N1C[C@H](C)[C@H](CN(C)Cc2ccc(C(=O)Nc3ccccc3N)cc2)Oc2c(NC(=O)c3ccc(-c4nccs4)cc3)cccc2C1=O	93.2	-90.0*	-5.1
SMILES	T cruzi growth	Pf Dd2 growth	C diff HTS
C[C@@H]1CN([C@H](C)CO)C(=O)c2cc(NC(=O)Cc3ccccc3)ccc2O[C@@H](C)CCCCO[C@@H]1CN(C)S(=O)(=O)c1cccs1	-97.8	-81.1*	4.4
C[C@H](CO)N1C[C@H](C)[C@H](CN(C)Cc2ccncc2)Oc2c(NC(=O)Nc3cccc4ccccc34)cccc2C1=O	62.2	7.2	2.0
Cc1ccc(S(=O)(=O)Nc2ccc3c(c2)CC(=O)N([C@@H](C)CO)C[C@@H](C)[C@H](CN(C)Cc2ccccc2)O3)cc1	nt	-13.5	-13.3
O=C(C[C@@H]1CC[C@@H]2[C@H](COC[C@H](O)CN2C(=O)Nc2ccc(Cl)c(Cl)c2)O1)NC1CCC1	-123.3	nt	-101.2*!
CC(C)NC(=O)Nc1ccc2c(c1)C(=O)N([C@H](C)CO)C[C@H](C)[C@H](CN(C)Cc1ccc(C(=O)Nc3ccccc3N)cc1)OCCCC[C@@H](C)O2	nt	?	4.3
COc1ccc(S(=O)(=O)Nc2ccc3c(c2)C(=O)N([C@@H](C)CO)C[C@@H](C)[C@@H](CN(C)C(=O)NC2CCCCC2)O3)cc1	-66.3	3.2	nt
C[C@@H]1CN([C@H](C)CO)C(=O)c2cc(NC(=O)c3ccncc3)ccc2O[C@H]1CN(C)Cc1ccc(C(=O)Nc2ccccc2N)cc1	nt	-47.5	-0.5
CN1c2ccc(-c3cccc(C#N)c3)cc2[C@H]2[C@H](CCN2S(=O)(=O)c2ccccc2F)[C@H]1CO	49.4	-95.1*	-2.1
O=C(Nc1ccc(C(F)(F)F)cc1)N1C[C@@H]2N[C@H](C1)C2c1ccc(/C=C/c2ccccc2)cc1 (some centres undefined)	nt	-90.3*!	-99.9*
COc1ccc(NC(=O)Nc2ccc3c(c2)C(=O)N([C@@H](C)CO)C[C@H](C)[C@@H](CN(C)CC2CCCCC2)OCCCC[C@H](C)O3)cc1	90.4	-86.5*	-3.9
C[C@@H]1CCCCO[C@H](CN(C)C(=O)Nc2ccc(C(F)(F)F)cc2)[C@H](C)CN([C@@H](C)CO)C(=O)c2cc(NC(=O)Nc3ccccc3)ccc2O1	nt	-81.6*	-0.4
C[C@@H]1CCCCO[C@@H](CN(C)C(=O)Nc2ccccc2)[C@@H](C)CN([C@H](C)CO)C(=O)c2cc(NC(=O)Nc3ccc(C(F)(F)F)cc3)ccc2O1	nt	28.9	-2.4
C[C@H]1CN([C@@H](C)CO)C(=O)c2cccc(NS(=O)(=O)c3ccc(Cl)cc3)c2O[C@H]1CN(C)C(=O)Nc1ccccc1	58.7	4.8	4.6
O=C(c1cnccn1)N1CC[C@@H]2[C@@H](CO)Nc3ccc(-c4ccccc4F)cc3[C@@H]21	97.9	-20.8	-3.1
COc1ccc(S(=O)(=O)Nc2ccc3c(c2)C(=O)N([C@H](C)CO)C[C@@H](C)[C@H](CN(C)S(=O)(=O)c2ccc(F)cc2)OCCCC[C@H](C)O3)cc1	71.5	-48.9	0.7
C[C@@H]1CN([C@H](C)CO)C(=O)Cc2cc(NC(=O)CCCCCC(=O)Nc3ccccc3N)ccc2O[C@@H]1CN(C)C(=O)NC1CCCCC1	43.5	3.4	-0.3
C[C@@H]1CN([C@@H](C)CO)S(=O)(=O)c2ccc(C3=CCCC3)cc2O[C@H]1CN(C)CC1CC1	92.9	-27.8	3.6
